Drawing on PubChem BioAssay AID778 (Sanford-Burnham Center for Chemical Genomics, 2007), this text covers inhibition for 61 compounds.

The campaign covered roughly 96,000 compounds. About 20,000 (21%) were called active.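 Rule for the calls: active = CYP2C19 inhibition above a set limit at 5 µM in the primary screen (cut at about 50% in these data); inactive = the rest.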 The list is a sample of the results.

In this test the target is Cytochrome P450 2C19 (Homo sapiens) (UniProt P33261). The test is described as follows: blockers of cytochrome P450 2C19 activity – biochemical, luminescence, ADME assay, primary screen (AID 778).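 Note: plate controls were negative control wells for no effect and 2.5 mM tranylcypromine positive control for full effect.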 Conditions: CYP2C19 Supersomes, luciferin-H EGE luminescence, 30 min; at 5 µM; active compounds read high.
Chain of Cytochrome P450 2C19 (Homo sapiens) (P33261 whole entry, looked up): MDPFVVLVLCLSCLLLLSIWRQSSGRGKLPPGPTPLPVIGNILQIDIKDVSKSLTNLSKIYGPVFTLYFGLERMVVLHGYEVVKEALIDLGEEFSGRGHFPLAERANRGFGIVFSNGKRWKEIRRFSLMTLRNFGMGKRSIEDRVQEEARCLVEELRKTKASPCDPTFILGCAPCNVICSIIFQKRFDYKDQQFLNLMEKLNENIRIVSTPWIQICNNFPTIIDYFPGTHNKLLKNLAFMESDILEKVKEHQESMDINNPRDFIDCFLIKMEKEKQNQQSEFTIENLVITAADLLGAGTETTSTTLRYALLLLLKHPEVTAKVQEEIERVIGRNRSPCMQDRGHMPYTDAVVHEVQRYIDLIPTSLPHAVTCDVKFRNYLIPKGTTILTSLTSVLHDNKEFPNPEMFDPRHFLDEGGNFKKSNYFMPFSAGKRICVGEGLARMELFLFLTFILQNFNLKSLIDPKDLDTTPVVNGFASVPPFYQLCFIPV
Take `O=C(c1ccc(-n2cnnn2)cc1)N1CCN(C(c2ccccc2)c2ccccc2)CC1`: the inhibition was 71.6% (active).

In the case of `O=C(NC(c1ccccc1)c1ccccc1)N1CCN(CCO)CC1`, the inhibition was 3.6% (inactive).

Turning to `COc1cccc(NC(=O)C2CCCN2C(=O)OCc2ccccc2)c1` (stereo unspecified), the inhibition is 33.1% (inactive).

In the case of `C#CCN1C(=O)C(O)(CC(=O)c2cc(OC)ccc2OC)c2ccccc21` (stereo unspecified), the inhibition was 51.5% (active). Regarding `COc1cc2c(cc1NC(=O)CN1CCN(S(=O)(=O)c3ccc(F)cc3)CC1)oc1ccccc12`, the inhibition was 11.9% (inactive). On to `O=c1c2ccccc2oc2nc(C3CCCCC3)n(Cc3ccco3)c(=O)c12`, for which the inhibition was 50.7% (active). Take `COc1ccc(NC(=O)Nc2cccc3cccnc23)cc1`: the inhibition was 31% (inactive). In the case of `CCC(C)(C(=O)NC1CCCC1)N(C(=O)CNC(C)=O)c1ccc(C)cc1` (stereo unspecified), the inhibition is 21.1% (inactive). Then `CCCN1CC=C2C(C#N)=C(N)C(C#N)(C#N)C(c3cc(OC)ccc3OC)C2C1` (stereo unspecified), with 16.6% (inactive); and `COc1cccc(C(=O)Nc2c3c(nn2-c2cccc(C)c2C)CS(=O)(=O)C3)c1OC`, with -2.2% (inactive). For the compound `COc1ccc(OCC(=O)NNC(=O)c2ccc(-c3ccccc3)cc2)cc1`, the inhibition is -6% (inactive).

Take `S=c1[nH]nc(-c2ccco2)n1/N=C/c1ccc(Br)s1`: the inhibition was -11.6% (inactive). Then `Cc1cccc(NC(=O)CSc2nnc(CCCCCNC(=O)OC(C)(C)C)o2)c1C`, with 63.7% (active); and `Cc1cc(/C=N/n2cnnc2)c(C)n1-c1cccc(C(=O)O)c1`, with 24.9% (inactive); and `O=C(NC(=O)c1ccc(Cl)c(Cl)c1)OC1CCS(=O)(=O)C1` (stereo unspecified), with -14.2% (inactive). As for `Cc1ccccc1Nc1nc(N)nc(CN2CCN(c3ccccn3)CC2)n1`, the inhibition is 12.9% (inactive). Take `Cc1ccccc1OCC(=O)NCC(=O)OCC(=O)c1ccc2ccccc2c1`: the inhibition was -2% (inactive). In the case of `Cc1[nH][nH]c(=O)c1N=Nc1ccccc1`, the inhibition was 13.3% (inactive). For the compound `COC(=O)Nc1sc2nc(C)cc(C)c2c1-n1cccc1`, the inhibition was 19.5% (inactive).

`Cc1c(C=O)c2ccccn2c1C(=O)c1ccncc1`: the inhibition is 85.8% (active).

As to `COc1ccc(OC)c(C(c2nnnn2C(C)(C)C)N2CCc3ccccc3C2)c1` (stereo unspecified), the inhibition is 94.8% (active). Then `CCCCCCC(=O)Nc1nc(C)c(-c2csc(Nc3cccc(OC)c3)n2)s1`, with -4.8% (inactive); and `O=C(COC(=O)C12CC3CC(CC(C3)C1)C2)NCc1ccco1`, with 35.7% (inactive); and `Cc1c(C(=O)NCC2CCCO2)sc2nc(-c3ccccc3)cn12` (stereo unspecified), with 27.4% (inactive). As to `O=C(O)[C@@H]1CCCN1c1ncnc2sc3c(c12)CCC3`, the inhibition was 6.9% (inactive). For `CCC1(CC)Cc2ccccc2-c2nc3ccccc3c(=O)n21`, the inhibition is 13.4% (inactive).

For the compound `Cc1c(-c2ccccc2)nc(N)c(C#N)c1-c1cccs1`, the inhibition was 0.7% (inactive). On to `CCCc1cc(=O)n2[nH]c(SCc3ccccc3)nc2n1`, for which the inhibition is 1.2% (inactive). Consider `CCCCNC(=O)c1ccccc1NC(=O)c1ccccc1N(C)S(C)(=O)=O`, for which the inhibition is 14.4% (inactive). The result for `COC(=O)c1nc(NC(=O)c2ccccc2)n[nH]1` reads 1.9% (inactive).

`CCCC1CC(C)(C(=O)Cn2[nH]c(=O)ccc2=O)OC1=O` (stereo unspecified): the inhibition was 0.3% (inactive).

On to `COc1c(Br)cc2c(C)c(C(=O)N3CCOCC3)oc2c1Br`, for which the inhibition is 33.1% (inactive). For the compound `Cc1cccc(C)c1N1CCN(S(=O)(=O)N2CCOCC2)CC1`, the inhibition is 22.7% (inactive). With `CC(C)CC[n+]1ccn(C2=C([O-])c3ccccc3C(=O)/C2=N\S(=O)(=O)c2ccccc2)c1`, the inhibition was 7.8% (inactive). Regarding `CCOC(=O)C1C(=O)C=C(c2ccc(OC)cc2)CC1c1ccco1` (stereo unspecified), the inhibition was 28.1% (inactive).

Consider `Cc1ccc(Nc2nc(CSc3nnnn3-c3ccccc3)cc(=O)[nH]2)cc1`, for which the inhibition is 16.7% (inactive).

Regarding `COc1cccc(OCCOc2cccc(/C=N/n3cnnc3)c2)c1`, the inhibition is 54.7% (active).

For the compound `O=C(c1cccc(C(=O)N2CCc3ccccc32)n1)N1CCc2ccccc21`, the inhibition was 12.3% (inactive). As to `CCS(=O)(=O)c1ccc2c(c1)N(S(=O)(=O)c1ccccc1)CC(C(=O)O)O2` (stereo unspecified), the inhibition is 0.1% (inactive). The result for `CC(C)c1ccc(C(=O)NCCCc2ccccc2)cc1` reads 14.8% (inactive); that for `COc1ccccc1C(=O)C(O)c1ccccc1OC` (stereo unspecified), 55.8% (active). As to `CC(=O)N1CCN(C(=O)Nc2cccc(C(F)(F)F)c2)CC1`, the inhibition was 8.1% (inactive). Regarding `CCCCCNC(=O)Cc1ccc(OC)cc1`, the inhibition was 92.4% (active). As to `CCSc1nc(-c2ccc(OC)cc2)cc(-c2ccc(OC)cc2)c1C#N`, the inhibition is 32.3% (inactive). As to `CCN(CC)S(=O)(=O)N1CCC(C(=O)NC(C)CCc2ccccc2)CC1` (stereo unspecified), the inhibition is -8.4% (inactive).

For the compound `CCN1CCCC1CNc1ncnc2c1[nH]c1ccc(F)cc12` (stereo unspecified), the inhibition was 14.6% (inactive). As to `CC(=O)N(CC1CCCO1)C1(C(=O)NC2CCCC2)CCCCC1` (stereo unspecified), the inhibition is 3.8% (inactive).

In the case of `Cc1ccc(C(=O)CS(C)(=O)=O)cc1`, the inhibition was 1% (inactive). Take `CCCCOC(=O)c1[nH]c(C)c(C(=O)OC)c1C`: the inhibition was 81.6% (active). Regarding `COC(=O)c1ccc(NC(=O)C(C)N2C(=O)c3ccccc3C2=O)cc1` (stereo unspecified), the inhibition is 11.8% (inactive).

As to `Cc1nc(C)c(C(=O)Nc2ccc(C)c(F)c2)o1`, the inhibition is -9% (inactive). As to `CCCn1nc2cc(C(=O)NCc3ccccc3)ccc2c1OCC`, the inhibition was 2.2% (inactive). `O=c1c2ccccc2nc2n1C(CSCc1cccc(C(F)(F)F)c1)CS2` (stereo unspecified): the inhibition is 84.1% (active). For `OC(COc1cccc2ccccc12)CN1CCN(c2ccccn2)CC1` (stereo unspecified), the inhibition was 88.8% (active). The result for `Cc1cc(=O)oc(C)c1C(=O)Nc1cnc2ccccc2c1` reads 0.8% (inactive); that for `CC12CCC(C(=O)N(CCC#N)CCC#N)(CC1=O)C2(C)C` (stereo unspecified), -14% (inactive). As for `CCOc1ccc(NS(=O)(=O)c2ccc(OCC(=O)NCCCOC)cc2)cc1`, the inhibition is 2.3% (inactive). On to `CC(NC(=O)Nc1ccccc1)c1ccccc1` (stereo unspecified), for which the inhibition was 24.8% (inactive). With `O=C(Oc1ccc(-c2nc(-c3ccccn3)no2)cc1)c1ccccc1`, the inhibition is 99.5% (active).

As for `O=C(CC1N=C2c3ccccc3N=C(SCc3ccccc3Cl)N2C1=O)NCc1ccco1` (stereo unspecified), the inhibition is 37.8% (inactive). `Cc1nnc(NC(=O)Cn2c(=O)sc3ccccc32)s1`: the inhibition was 47.6% (inactive).
